KCNQ2 enhance = enhances the rat KCNQ2 potassium channel | 0.54% of 310,000 active | CHO-K1 KCNQ2, FluxOR thallium flux fluorescence; active compounds read high | B-score at 10 µM | O88943;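 active = fluorescence ratio B-score at least 3 SD of library B-scores, with initial fluorescence B-score within 3 of them, cut at about 5.3 in these data; same plate scores as AID 2156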;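 also: B-score of peak minus minimum over baseline fluorescence ratio after K+ and Tl+ stimulus; positive B-score means potentiation of KCNQ2 with more thallium influx and brighter signal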
Target sequence (O88943 whole entry, looked up): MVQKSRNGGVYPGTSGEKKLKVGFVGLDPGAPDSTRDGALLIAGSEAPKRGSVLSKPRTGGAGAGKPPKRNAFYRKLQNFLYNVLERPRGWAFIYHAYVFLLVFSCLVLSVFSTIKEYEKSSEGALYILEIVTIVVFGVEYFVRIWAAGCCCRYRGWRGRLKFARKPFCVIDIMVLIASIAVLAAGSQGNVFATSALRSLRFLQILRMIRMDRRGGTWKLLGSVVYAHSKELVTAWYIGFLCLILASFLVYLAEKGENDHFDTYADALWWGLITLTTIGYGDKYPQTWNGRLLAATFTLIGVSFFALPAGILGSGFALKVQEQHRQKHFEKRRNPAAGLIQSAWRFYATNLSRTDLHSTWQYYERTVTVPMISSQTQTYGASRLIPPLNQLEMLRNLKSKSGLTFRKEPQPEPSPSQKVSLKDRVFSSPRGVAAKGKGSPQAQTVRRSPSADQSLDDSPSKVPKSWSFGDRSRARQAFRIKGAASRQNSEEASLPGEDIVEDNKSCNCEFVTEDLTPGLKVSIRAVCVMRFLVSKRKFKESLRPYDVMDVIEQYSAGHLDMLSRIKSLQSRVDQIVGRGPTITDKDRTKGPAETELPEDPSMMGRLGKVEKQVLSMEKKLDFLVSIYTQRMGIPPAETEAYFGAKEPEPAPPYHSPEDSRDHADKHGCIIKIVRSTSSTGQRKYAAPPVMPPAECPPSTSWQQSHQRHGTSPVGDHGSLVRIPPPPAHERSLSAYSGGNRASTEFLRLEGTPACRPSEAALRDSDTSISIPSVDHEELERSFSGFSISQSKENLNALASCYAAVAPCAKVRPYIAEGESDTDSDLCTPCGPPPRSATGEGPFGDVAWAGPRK
KCNQ2 inh = inhibitors of rat KCNQ2 potassium channel | O88943 | CHO-K1 KCNQ2, FluxOR thallium flux, 20 min; active compounds read low | B-score at 10 µM | 1.1% of 310,000 active | AID 2156;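 active = fluorescence ratio B-score at most minus 3 library SDs, with starting brightness B-score within 2 library SDs, cut at about -5.5 in these data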
Starred values were filed as active, the others as inactive; i = inactive; / = no result shown. In the library only some 1.6% were active in any assay of this set; here they are far more common.

SMILES	KCNQ2 enhance	KCNQ2 inh
O=C(N/N=C/c1sc(N2CCOCC2)nc1-c1ccccc1)c1ccccc1F	/	i
BrC(=C\c1ccccc1)/C=N/Nc1nc(N2CCOCC2)nc(N2CCOCC2)n1	0.25	i
Cc1ccc(NC(=O)/C(C#N)=C(\N)C(Cl)(Cl)Cl)nc1	/	i
O=C(c1ccc(Cl)c(Cl)c1)N1CCC(=O)N(C(COCc2ccccc2)Cc2ccccc2)CC1 (centres undefined)	-5.8	-5.8*
COc1ccc(CCNC(=O)COc2nncc3ccccc23)cc1	0.14	i
COc1ccc(NC(=O)c2cccc(N3C(=O)C4CC=C(C)CC4C3=O)c2)c(OC)c1 (centres undefined)	/	i
COc1ccc(CCNC(=O)c2cc(C(=O)c3cc(Cl)ccc3O)cn(CCc3ccc(OC)cc3)c2=O)cc1	/	i
Cc1cccc(C(C)C)c1NC(=O)C(C)OC(=O)Cc1n[nH]c(=O)c2ccccc12 (centres undefined)	-6.7	-6.7*
CCc1cc(C(=O)OC)c(NC(=O)C2CC(=O)NN2Cc2ccccc2)s1 (centres undefined)	-5.9	-5.9*
Cn1cc(C(=O)c2ccccc2)cc1-c1nc2ccccc2n1C	/	i
Fc1cccc(-n2cc(-c3ccccc3)c3c(=S)nc[nH]c32)c1	2.8	i
O=C(NC(=S)Nc1cccc(Cl)c1Cl)C1CC1	/	i
CCOC(=O)c1cc2c(ccn2-c2ccc(F)cc2)n1CC(=O)NC(C)(C)C	-6.7	-6.7*
COC(=O)c1ccc(C(=O)NN)cc1	/	i
Nc1c(-c2ccccc2)c(CSc2nc3ccccc3[nH]2)nn1-c1cccc(Cl)c1	-5.6	-5.6*
CN(C)c1cccc(C(=O)NC2CCCc3ccccc32)c1 (centres undefined)	-6.5	-6.5*
O=C(O)CC1(CC(=O)NCc2cc(F)cc3c2OCOC3)CCCCC1	0.74	i
CCN(CC)S(=O)(=O)c1cccc(NC(=O)COc2ccc(C#N)cc2OC)c1	7.5*	i
O=C(c1ccccc1)N1CCC(CC2CC(c3cccc(Br)c3)=NO2)(C(=O)NCC2CCCCC2)CC1 (centres undefined)	/	i
CN(C)CC1CCCCC1OC(=O)c1ccc(Cl)cc1 (centres undefined)	0.35	i
COc1ccccc1-n1c(SCC(=O)NCc2ccc3c(c2)OCO3)nc2cc([N+](=O)[O-])ccc21	/	i
CC(C)(C)OC(=O)[C@H]1[C@H](c2ccc([N+](=O)[O-])cc2)C2(C(=O)c3ccccc3C2=O)C2c3ccccc3C=NN21 (some centres undefined)	-6.1	-6.1*
O=C(CCCOc1ccccc1)Nc1ccc(S(=O)(=O)Nc2ccccn2)cc1	/	i
Cc1nc(NC(=S)NC(=O)c2cccs2)ccc1Br	9.4*	i
CCCCCCNc1nc(NCc2ccco2)nc(OCC)n1	-6.1	-6.1*
SMILES	KCNQ2 enhance	KCNQ2 inh
CCCOc1ccc(C(=O)Nc2ccc(S(=O)(=O)NC3=NCCCCC3)cc2)cc1	0.8	i
CC1O[C@@H](O[C@H](C)CC/C=C/C(=O)O)C(O)C[C@H]1O (some centres undefined)	1.1	i
Nc1ccc(S(=O)(=O)N2CCC(Cc3ccccc3)CC2)cc1	1.9	i
Cc1cc(C)c(C)c(OC(=O)c2sc(Cl)nc2C)c1	0.02	i
Cc1ccc(O)c(C(=O)c2cc(C(=O)NCCc3ccccc3)c(=O)n(CCc3ccccc3)c2)c1	-7.1	-7.1*
CCOC(=O)C1CCN(C(=O)c2cccc(Cl)c2)CC1	0.56	i
O=CN1CCN(C(=O)CC(c2ccccc2)c2cc(Br)ccc2O)CC1 (centres undefined)	0.56	i
NS(=O)(=O)c1ccc(CCNC(=O)Cc2cccs2)cc1	/	i
COc1ccc(Cl)cc1NC(=O)CN(C)C1CCCCC1	/	i
CCOC(=O)c1ccc(NC(=O)c2ccccc2N(C)S(=O)(=O)c2ccccc2)cc1	0.36	i
O=C(CSc1nccc(-c2cccs2)n1)Nc1ccc(Cl)cc1	1.4	i
COc1cc(NS(=O)(=O)c2c(C)oc3c(F)c(F)c(F)c(F)c23)cc(OC)c1OC	-6.7	-6.7*
CC(C)(C)c1ccc(C(=O)Nc2ccc(O)c3c(=O)cc(-c4ccccc4Cl)oc23)cc1	-7	-7*
CCN(CC)C(=O)C(Sc1nnnn1-c1ccc(O)cc1)c1ccccc1 (centres undefined)	-6.1	-6.1*
COc1ccc(C2c3ccc4ccccc4c3Oc3ncn(CCN(C)C)c(=N)c32)cc1 (centres undefined)	/	i
CCn1nc(C(=O)OCC(=O)NC(C)C)c2ccccc2c1=O	/	i
O=C(NCCc1ccccc1)c1ccc2c(c1)S(=O)(=O)c1ccccc1C2=O	0.94	i
CC(C)c1nc(SCC(=O)Nc2nccs2)c2ccccc2n1	0.11	i
O=C(Nc1ccc(Oc2ccc(NC(=O)c3ccco3)c(NC(=O)c3ccco3)c2)cc1)c1ccco1	0.23	i
COC(=O)c1ccccc1NC(=O)CSc1ncn[nH]1	/	i
CCCCn1c(SCc2nc3ccccc3s2)nc2ccccc2c1=O	-7.8	-7.8*
CC1CC(=O)N(CC(=O)Nc2cccc(F)c2)c2ccccc2S1(=O)=O (centres undefined)	/	i
Cc1ccc(NNC(=O)Nc2ccc(Cl)cc2)nn1	0.97	i
CCCCNC(=O)CCSc1ccc(C)cc1	/	i
O=C(Nc1cccc(S(=O)(=O)N2CCCC2)c1)c1ccccc1OC(F)F	/	i
SMILES	KCNQ2 enhance	KCNQ2 inh
CC(C)n1c2ccccc2c2cc([N+](=O)[O-])ccc21	0.71	i
COC1=CC(=O)C(O)=C(CCCCCCC/C=C/CCCCCCCC2=C(O)C(=O)C=C(OC)C2=O)C1=O	-6.6	-6.6*
NC(N)=N/N=C/c1ccc(OCc2ccccc2)c(OCc2ccccc2)c1	/	i
COc1ccccc1OCCCCCc1c(C)n[nH]c1C	/	i
O=C(Nc1ccc(Br)cc1)c1ccc(-n2cnnn2)cc1	0.26	i
Cc1cc(Cl)c(S(=O)(=O)NC(C(=O)O)C(C)C)cc1OCC(=O)NC1CCCCC1 (centres undefined)	/	i
O=S(=O)(NC1c2cccc3cccc(c23)C1Sc1ncccn1)c1ccccc1 (centres undefined)	-6.4	-6.4*
Cc1cccc(N2CCN(C(=O)c3ccc4c(c3)c(C)c(C)n4C)CC2C)c1 (centres undefined)	-6.1	-6.1*
O=C(NCCCN1CCOCC1)c1ccccc1N1C(=O)[C@@H]2Cc3c([nH]c4ccccc34)C(c3cccc(Cl)c3)N2C1=O (some centres undefined)	-5.6	-5.6*
CCOc1ccc2nc(SC3CC(=O)N(c4ccc(C)cc4)C3=O)sc2c1 (centres undefined)	/	i
Cc1cccc(Cc2cnc(N3C(=N)SC(C)C3=O)s2)c1 (centres undefined)	6*	i
Cc1cc(C)c(C(=O)C(C)OC(=O)c2ccc(Cl)nc2)cc1C (centres undefined)	/	i
COc1cc2c(c3oc(-c4ccccc4)cc(=O)c13)C=CC(C)(C)O2	-6	-6*
O=C(/C=C/c1ccc(-c2ccccc2[N+](=O)[O-])o1)c1ccc(Br)cc1	-7.2	-7.2*
CCOCCCn1c(=NC(=O)c2ccco2)c(C(=O)OCC)cc2c(=O)n3cccc(C)c3nc21	/	i
CCOC(=O)c1c(N)sc(N)c1C(=O)OCC	9.7*	i
Cc1cc(NC(=O)CSc2nnc(CNC(=O)c3ccc(C(C)(C)C)cc3)o2)no1	-6.4	-6.4*
CCN(CCNC(=O)C1CCCN(Cc2nc(-c3ccc(OC)cc3)oc2C)C1)c1ccccc1 (centres undefined)	-8.7	-8.7*
Cc1cc(C)n2nc(SCCOc3ccccc3F)nc2n1	1.5	i
C=CCN(CC=C)C(=S)NC(=O)/C=C/c1ccccc1	0.7	i
O=C(Nc1ccc(Br)cc1)c1cnc[nH]1	/	i
Cc1ccc(S(=O)(=O)c2ccc([N+](=O)[O-])cn2)cc1	-6	-6*
Cc1ccc(NC(=O)CSc2nc(NS(=O)(=O)c3ccccc3)cc(=O)[nH]2)cc1	0.93	i

Screens: PubChem, Johns Hopkins Ion Channel Center
